Common to all, as to assay: NCI-60 one-dose screen, 48 h (100 = growth as untreated, 0 = no growth, -100 = all killed)
What all share (conditions): 10 µM unless noted

For test [1], the system named is HCT-15 colon.
Test [2] has as its system HT29 colon.
Test [3] concerns SNB-19 CNS.
The test system of test [4] is U251 CNS.
Test [5] has as its system PC-3 prostate.
For test [6], the system named is SK-MEL-5 melanoma.
Test [7] concerns UACC-62 melanoma.
Test [8] has as its system LOX IMVI melanoma.
In test [9] the test system is SK-MEL-28 melanoma.
Test [10] has as its system EKVX NSCLC.
In test [11] the test system is SN12C renal.
Test [12] concerns UO-31 renal.
Test [13] deals with TK-10 renal.
Test [14] deals with ACHN renal.
Test [15] deals with CAKI-1 renal.
In test [16] the test system is A498 renal.
Test [17] has as its system SK-MEL-2 melanoma.
Test [18] has as its system CCRF-CEM leukemia.
Test [19] deals with MOLT-4 leukemia.

This is part of a sample that, as a whole, favours compounds with a hit. Of some 83,000 tested, about 20% had one in any assay.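 Testing used 96-well plates and a 48-hour single-concentration exposure. Example: -40 means 40% of the starting cells died.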 Values without a mark were called inactive. Activity calls are given as the source filed them. Rule for the calls: active = growth percent below 10; inactive = the rest.

As for `COc1ccc(-c2ccc(C)n2-c2ccc(-c3nc4cc(Cl)ccc4s3)cc2)cc1`, the growth was 105% in test [1]; 100% in test [2]; 103% in [3]; 98.2% in [4]; 113% in test [5]; 97.9% in test [6]. The growth in test [7] was 85.2%; in test [8], 95.8%; in test [9] it was 125%; in test [10], 90.3%; in test [11], 90.5%; in [12] it was 85%. For the same molecule, the growth is 81.6% in test [13], 108% in test [14], 79.9% in test [15] and 91.4% in test [16].

Regarding `O=[N+]([O-])c1ccc(C(c2ccccc2)c2ccccc2)cc1`, the growth was 86.4% in test [1]; 84.4% in test [2]; 96.9% in test [3]; 102% in [4]; 94.1% in [5]; 96.7% in test [6]. In addition, the growth in test [7] is 85.5%; in [8] it was 69.7%; in test [17], 110%; in test [10] it was 94.8%; in test [11], 92%; in test [12], 80.4%. For the same molecule, the growth in test [13] was 96.4%; in [14], 90.3%; in [15], 83.1%; in test [16] it was 91.3%; in test [18], 97.8%; in [19] it was 95.2%.

On to `Oc1ccc(Cl)cc1-c1cc(-c2ccc(F)cc2)n[nH]1`, for which the growth was 30% in test [1]; 98.7% in test [2]; 77.6% in test [3]; 63.8% in [4]; 63.8% in test [5]; 45.2% in test [6]. The growth is 59.2% in test [7]; 61.3% in test [8]; 105% in test [9]; 50.6% in test [10]; 66.6% in test [11]; 37.5% in test [12]. Further, the growth in test [13] is 114%; in test [14], 74.3%; in [15], 50.4%; in test [16], 69.6%; in test [19] it was 60.9%.

Regarding `O=C(Nc1ccncc1)C(=O)c1cn(S(=O)(=O)c2ccc(Oc3ccccc3)cc2)c2ccccc12`, the growth in test [1] was 88.6%; in test [2], 101%; in test [3] it was 98.6%; in [4], 94%; in test [5] it was 85.7%; in test [6], 98.2%. For the same molecule, the growth in [7] is 79.1%; in test [8], 91.3%; in [9], 110%; in test [10] it was 42.3%; in test [11], 84.9%; in test [12], 62.3%. Moreover, the growth was 102% in [13], 57% in test [15] and 34.7% in test [16].

For the molecule `COc1ccc(-c2cc3c(OC)c(OC)c(OC)cc3oc2=O)cc1`, the growth in test [1] is 37.9%; in test [2], 12%; in [3] it was 65.8%; in [4], 40.6%; in [5], 62.1%; in test [6], 14.4%. For the same molecule, the growth in test [7] was 40.2%; in test [8], 46.8%; in [9], 67.5%; in test [10], 64.3%; in test [11] it was 56.4%; in test [12] it was 77.9%. Moreover, the growth is 85% in [13]; 66.8% in [14]; 57.1% in test [15]; 34.2% in test [16]; 64.7% in [19].

In the case of `O=C(NCc1cn(Cc2cccc(Oc3ccccc3)c2)nn1)c1cccnc1Nc1ccc(F)cc1`, the growth in test [1] was 31.3%; in test [2], 38.3%; in [3] it was 72.9%; in test [4], 55.3%; in test [5], 89.3%; in [6] it was 40.8%. The growth in test [7] was 43%; in [8], 54.4%; in test [9], 72.4%; in test [10] it was 61.8%; in test [11], 44.4%; in [12], 59.3%. The growth was 83.8% in [13], 53.9% in [15] and 26.5% in test [16].

Consider `COc1ccc(Nc2ncccc2C(=O)NCc2cn(Cc3cccc(Oc4ccccc4)c3)nn2)cc1`, for which the growth was 32.2% in test [1]; 12.6% in test [2]; 61.2% in test [3]; 46.2% in [4]; 54.7% in test [5]; 16.3% in test [6]. Moreover, the growth in [7] is 35.3%; in test [8] it was 47.7%; in [9], 63.3%; in test [10] it was 40.1%; in test [11], 47.5%; in [12], 40.9%. For the same molecule, the growth in test [13] is 76.3%; in test [14] it was 51.2%; in [15], 42.3%; in [16], 27.5%; in test [19] it was 48%.

As to `COc1cc2c(cc1OCCCN1CCN(CCCn3c4ccccc4c4ccccc43)CC1)N=C[C@@H]1CCCN1C2=O`, the growth in test [1] was -44.6% (active); in [2], -17.2% (active); in test [3] it was -49.8% (active); in test [4] it was -99.1% (active); in [5] it was -64.7% (active); in test [6] it was -100% (active). Also, the growth was -87.3% (active) in test [7]; -91.2% (active) in [8]; -78.1% (active) in test [17]; -86.8% (active) in [10]; -47.9% (active) in [11]; -91.7% (active) in test [12]. In addition, the growth is -79.6% (active) in test [13]; -100% (active) in test [14]; -75% (active) in test [15]; -96.9% (active) in test [16]; -11.4% (active) in test [18]; -39.6% (active) in [19].

Consider `Cc1ccc(S(=O)(=O)/C(=C\c2ccc(Cl)cc2)C(=O)c2ccccc2)cc1`, for which the growth was 100% in test [1]; 123% in test [2]; 95.7% in test [3]; 102% in [4]; 96.4% in [5]; 103% in test [6]. Besides, the growth in test [7] was 101%; in test [8], 104%; in [9], 100%; in [11], 98.9%; in [12], 90.1%; in [13] it was 124%. For the same molecule, the growth was 109% in [14]; 87.3% in test [15]; 99.4% in [16]; 97.7% in test [18]; 99.1% in test [19].

Source of the values: PubChem BioAssay (NCI).
